Assay [1] concerns the target Cellular tumor antigen p53 (Homo sapiens) (UniProt P04637). Description: Primary qHTS for small molecule compounds that upregulate eGFP-tagged delta133p53alpha (in N-terminal) cells. (AID 2060322). Further: nearly all actives have a fitted effect of over 75% in size. Further: potency means the concentration at half of the fitted maximal effect.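 On activation: cells pre-induced with doxycycline then dosed without doxycycline; series mostly up to about 56 µM; 0% = DMSO vehicle and 100% = reference activator.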 Conditions: NCI-H358 eGFP-delta133p53alpha fluorescence, 24 h; activation: hits give high values. The gist of the method:
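NCI-H358 cells pre-induced 24 h with 10 ng/ml doxycycline for eGFP-delta133p53alpha, plated dox-free and exposed 24 h at 37C to titrated compounds. Fixed, Hoechst-stained; gated GFP peak intensity by laser scanning cytometry, normalized to DMSO (0%) and 57.5 uM 5-azacytidine (100%).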
A general note: In qHTS, concentration-response curves come from the screen itself.

The target of assay [2] is Aldehyde dehydrogenase, mitochondrial (Homo sapiens) (UniProt P05091). The assay can be described thus: qHTS for Inhibitors of the Aldehyde Dehydrogenase Family (ALDH2) Confirmatory screens (AID 2061303; active means well fitted inhibition curve with a large enough effect; title and protocol of this record describe different tests; further: on the % scale 0 is the no-effect control and ±100 the full control effect; nearly all actives have a fitted effect of over 45% in size).
The nature of assay [3]: qHTS for Inhibitors of the Aldehyde Dehydrogenase Family (ALDH1A2, ALDH1A3, ALDH2, ALDH3A1) (AID 2061307). Further: nearly all actives have a fitted effect of over 50% in size. On Potency: test system not described further here; potency means the concentration at half of the fitted maximal effect.
Assay [4] deals with Aldehyde dehydrogenase, mitochondrial (Homo sapiens) (UniProt P05091). The assay can be described thus: qHTS for Inhibitors of the Aldehyde Dehydrogenase Family (ALDH2) Primary screen (AID 2061308).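 Further: plate controls were vehicle for no effect and reference inhibitor for full effect; nearly all actives have a fitted effect of over 55% in size.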
The target in assay [5] is Retinaldehyde dehydrogenase 3 (Homo sapiens) (UniProt P47895). The assay can be described thus: qHTS for Inhibitors of the Aldehyde Dehydrogenase Family (ALDH1A3) Confirmatory screens (AID 2061311). Further: nearly all actives have a fitted effect of over 60% in size. Further: potency means the concentration at half of the fitted maximal effect.
For assay [6], the target named is Retinal dehydrogenase 2 (Homo sapiens) (UniProt O94788). The assay can be described thus: qHTS for Inhibitors of the Aldehyde Dehydrogenase Family (ALDH1A2) Confirmation screens (AID 2061314). Further: on the % scale 0 is the no-effect control and ±100 the full control effect; nearly all actives have a fitted effect of over 65% in size.
Assay [7] concerns the target Retinaldehyde dehydrogenase 3 (Homo sapiens) (UniProt P47895). The assay can be described thus: qHTS for Inhibitors of the Aldehyde Dehydrogenase Family (ALDH1A3) Primary screen (AID 2061315). Further: potency means the concentration at half of the fitted maximal effect.
Assay [8] deals with Aldehyde dehydrogenase 1A1 (Homo sapiens) (UniProt P00352). Description: qHTS for Inhibitors of the Aldehyde Dehydrogenase Family (ALDH1A1) Confirmatory screens (AID 2061316). Further: nearly all actives have a fitted effect of over 65% in size.
A short description of assay [9]: BET inhibitor-based combinations targeting novel dependencies in MECOM-rearranged (r) AML: SET-2 cell line (AID 2202231). Further: potency means the concentration at half of the fitted maximal effect; nearly all actives have a fitted effect of over 35% in size. The following applies: SET-2 AML cells viability, CellTiter-Glo luminescence, 48 h; viability: hits give low values, concentration not given here. A digest of the protocol:
(§1)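 Readout: CellTiter-Glo luminescence. Exposure: 48 h, 11 concentrations, 500 cells/well. Metric: AUC and within-line Z-AUC after DMSO/empty-well normalization.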
For orientation: ATP-based viability assays read luminescence as a measure of living cells.

Assay [10] in a line: BET inhibitor-based combinations targeting novel dependencies in MECOM-rearranged (r) AML: UCSD-AML1 cell line (AID 2202235). Further: nearly all actives have a fitted effect of over 40% in size. Further: potency means the concentration at half of the fitted maximal effect. A digest of the protocol:
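Seeding density was 500 cells/well, and drug exposure lasted 48 hr under standard culture conditions. Read-out used CellTiter-Glo reagent with a 15 min room-temperature incubation before luminescence measurement; AUC and Z-AUC summarize the normalized responses.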

Assay [11] can be described thus: BET inhibitor-based combinations targeting novel dependencies in MECOM-rearranged (r) AML: AML-191 cell line (AID 2202236; further: potency means the concentration at half of the fitted maximal effect; nearly all actives have a fitted effect of over 35% in size). The gist of the method: as §1
Assay [12] concerns the target Retinaldehyde dehydrogenase 3 (Homo sapiens) (UniProt P47895). Description: qHTS for Inhibitors of the Aldehyde Dehydrogenase Family (ALDH1A3) Validation screen (AID 2061312). Further: on the % scale 0 is the no-effect control and ±100 the full control effect; nearly all actives have a fitted effect of over 45% in size.
The nature of assay [13]: BET inhibitor-based combinations targeting novel dependencies in MECOM-rearranged (r) AML: OCI-AML3 cell line (AID 2202232).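 Further: series mostly up to about 46 µM; plate controls were DMSO vehicle wells for no effect and wells without cells for full effect; nearly all actives have a fitted effect of over 35% in size.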 Conditions: Potency: OCI-AML3 viability. A digest of the protocol:
as §1

Molecules are shown by their SMILES. “And” between values parts separate entries of the source, which are not always exact repeats. Equal entries are not always repeated. Results filed as inconclusive are left out. Values without a mark were called inactive. The source made the active and inactive calls. Unless noted, the call rests on the fitted dose curve; in most records, active means well fitted curve in the direction sought with a large enough effect; inconclusive means small, poorly fitted or top-dose-only effect, or another doubt; inactive means no such curve, though single readings can be large; an effect the other way counts as inactive or inconclusive.

Chain of Cellular tumor antigen p53 (Homo sapiens) (P04637 whole entry, looked up): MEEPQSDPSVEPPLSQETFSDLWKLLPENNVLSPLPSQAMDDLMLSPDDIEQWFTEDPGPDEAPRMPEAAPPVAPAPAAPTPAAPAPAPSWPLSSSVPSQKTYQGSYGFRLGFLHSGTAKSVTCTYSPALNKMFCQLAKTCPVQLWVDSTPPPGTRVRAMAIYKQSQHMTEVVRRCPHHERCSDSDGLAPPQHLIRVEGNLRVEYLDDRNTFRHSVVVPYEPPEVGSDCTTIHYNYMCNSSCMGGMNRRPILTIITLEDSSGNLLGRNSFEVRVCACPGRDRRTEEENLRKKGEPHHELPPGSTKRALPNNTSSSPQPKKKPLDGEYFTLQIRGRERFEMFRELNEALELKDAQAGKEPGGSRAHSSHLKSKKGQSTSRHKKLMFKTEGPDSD

For the compound `O=C(O)c1n[nH]c2c1C[C@H]1C[C@@H]21`, the activation in [1] was -8.11%. Besides, the Potency result in assay [2], in assay [3], in [4], in assay [5], in assay [6] and in [7] was “inactive” in each case. Also, the Potency entry in [8] was “inactive”.
As to `O=C(O)c1cccc(-c2noc(-c3ccccc3F)n2)c1`, the activation in assay [1] is 19.2% and 2.33% and 1.9%. In addition, the Potency entry in assay [2], in [4] and in assay [6] was “inactive” throughout. For the same compound, the Potency in assay [3] is 0.302 µM (active); in assay [5] it was 0.159 µM (active); in assay [7], 0.316 µM (active); in assay [9], 20.9 µM (active); in assay [10] it was 18.6 µM (active); in [11], 20.9 µM (active).
On to `Oc1ccc(CC2NCCc3cc(O)c(O)cc32)cc1` (stereo not drawn), for which, in assay [1], the activation is -12.9%. For the same compound, the Potency entry in assay [2], in assay [3], in assay [4], in assay [5], in assay [6] and in assay [8] was “inactive” throughout.
As for `CCOC(=O)[C@H](CCc1ccccc1)N[C@@H](C)C(=O)N1C(=O)N(C)C[C@H]1C(=O)O`, the activation in assay [1] is 12.6% and 0.333%. Also, the Potency entry in assay [2], in [3], in assay [4], in assay [5], in assay [6] and in [7] was “inactive” each time. Besides, the Potency result in assay [8] was “inactive”.
For `CCC(=O)c1cc(-c2ccc(Cl)cc2)n(-c2ccc(S(N)(=O)=O)cc2)c1C`, the activation in [1] is 0.955%. The Potency result in [2], in assay [3], in assay [4], in [5], in [12] and in assay [7] was “inactive” in each case. Also, the Potency result in [8] is “inactive”.
Consider `C=C1C(=O)O[C@H]2C[C@@H](C)[C@@H]3CCC(=O)[C@@]3(C)C[C@H]12`, for which the Potency in [1] was 10.7 µM (active); in assay [3] it was 20.1 µM (active); in [5] it was 14.2 µM (active). The Potency result in assay [2], in [4], in [6], in [7] and in assay [8] was “inactive” each time.
Regarding `O=c1cc(CN2CCOCC2)occ1OCCCCCSc1ccnc2cc(C(F)(F)F)ccc12`, in [1], the activation is -4.65% and 8.33%. For the same compound, the Potency result in [2], in assay [4], in [5], in [6], in assay [7] and in assay [13] was “inactive” each time. In addition, the Potency entry in assay [10] is “inactive”. In assay [3], the Potency is 22.5 µM (active).
